Potency and max response data for 17 molecules are collected here from PubChem BioAssay (NCATS).

Where “and” joins values, the source holds several entries; their conditions need not be identical. Identical values can stand only once. Inconclusive results are not listed. Entries that show only a call come without a potency. Some compounds were tested as several samples or in several runs, with calls that do not always agree. Calls of active or inactive are those of the source. Calls come from the whole dose curve; as a rule, active = well fitted curve in the direction sought with a large enough effect; inconclusive = small, poorly fitted or top-dose-only effect, or another doubt; inactive = no such curve, though single readings can be large; an effect the other way counts as inactive or inconclusive.

Calcium and integrin-binding protein 1 (Homo sapiens), sequence (Q99828 whole entry, looked up): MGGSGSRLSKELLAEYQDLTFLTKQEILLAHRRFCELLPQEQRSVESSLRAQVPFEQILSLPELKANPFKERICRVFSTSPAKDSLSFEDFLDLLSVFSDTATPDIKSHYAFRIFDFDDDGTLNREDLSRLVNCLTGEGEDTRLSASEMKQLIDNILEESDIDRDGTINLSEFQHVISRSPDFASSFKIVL

The target of one assay is Calcium and integrin-binding protein 1 (Homo sapiens) (UniProt Q99828). As to the kind of experiment: Primary qHTS for Identification of Calcium Integrin Binding Protein 1 (CIB1) Competitor (AID 1508620).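 Note: GST tagged CIB1 binding a fluorescein labelled alphaIIb integrin peptide tracer; top concentration of the series differs between compounds.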 As to conditions: CIB1-GST / FITC-alphaIIb peptide fluorescence polarization; series mostly up to 114 µM. In outline:
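Fluorescence polarization competition: CIB1-GST (1 uM final) preincubated with compound 15 min at room temperature, then FITC-labeled alphaIIb peptide (100 nM final) added for another 15 min. Polarization read at Ex 480/Em 540.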
Background: In qHTS, concentration-response curves come from the screen itself.
In the case of `CCC1C(=O)OCC1Cc1cncn1C` (stereo not given), the Potency entry is “inactive”.
With `CC(N)C(=O)OC(C)(C)Cc1ccc(Cl)cc1` (stereo not given), the Potency entry is “inactive”.
As to `CN1CC(=O)N/C1=N/C(=O)Nc1cccc(Cl)c1`, the Potency entry is “inactive”.

Test system in another assay: not listed separately
As to the kind of experiment: Counterscreen qHTS for small molecule stabilizers of the endoplasmic reticulum resident proteome: GLuc-NoTag assay (AID 1508627). Note: potency is the fitted concentration of half-maximal effect. As to conditions: Gaussia luciferase NoTag secretion counterscreen, luminescence, thapsigargin 100 nM for final 4 h; series mostly up to 76.4 µM. In outline: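 SH-SY5Y cells stably expressing constitutively secreted GLuc (no SERCaMP tag) were pre-incubated 5 h, treated with compound for 19 h, then 100 nM thapsigargin for 4 h at 37C; medium GLuc read by coelenterazine luminescence.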
(In general: Counterscreens check selectivity or assay interference.)
In the case of `CN1[C@@H](CC(=O)c2ccccc2)CCC[C@H]1C[C@H](O)c1ccccc1`, the Potency entry was “inactive”.
On to `Cn1cc(C2=C(c3ccc(Cl)cc3Cl)C(=O)NC2=O)c2ccccc21`, for which the Potency is 0.447 µM (active).
Consider `CCCN(CC1CC1)c1nc(C)nc(Nc2c(Cl)cc(Cl)cc2Cl)c1Cl`, for which the Potency result is “inactive”.
Same read-out and setting: under `NC(=S)c1ccc[n+]([C@@H]2O[C@@H](COP(=O)([O-])OP(=O)(O)OC[C@H]3O[C@@H](n4cnc5c(N)ncnc54)[C@H](OP(=O)(O)O)[C@@H]3O)C(O)C2O)c1` (stereo not given in full) stands “inactive”; under `CCCCCCCC/C=C\CCCCCCCC(=O)NCCO`, “inactive”.
Regarding `O=C(/C=C/c1ccc(O)c(O)c1)OCCc1ccccc1`, the Potency entry was “inactive”.
On the same count and under the same terms, in the case of `N#C/C(=C\c1ccc(O)c(O)c1)C(=O)c1ccc(O)c(O)c1` it was “inactive”; in that of `CC1CN(S(=O)(=O)c2cccc3cnccc23)CCN1` (stereo not given), “inactive”.

Test system in a further assay: not listed separately
As to the kind of experiment: Confirmatory qHTS for small molecule stabilizers of the endoplasmic reticulum resident proteome: Secreted ER Calcium Modulated Protein (SERCaMP) assay (AID 1508628). Note: nearly all actives have a fitted effect of over 40% in size. Note: potency is the fitted concentration of half-maximal effect. As to conditions: SERCaMP secreted luciferase ER calcium/proteostasis reporter; series mostly up to 76.3 µM. In outline: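 We seeded SH-SY5Y-GLuc-SERCaMP cells, added compounds (three concentrations in the primary run, eleven up to 76.6 uM in confirmation), incubated 16 h, depleted ER calcium with thapsigargin, and read luciferase 4 h later.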
Consider `Cn1cc(C2=C(c3ccc(Cl)cc3Cl)C(=O)NC2=O)c2ccccc21`, for which the Potency was 39.8 µM (active).
Still for that read-out and setting: under `Oc1cc2c(cc1O)CN(C(=S)NCCc1ccc(Cl)cc1)CCC2` stands 15.8 µM (active); under `CCCN(CC1CC1)c1nc(C)nc(Nc2c(Cl)cc(Cl)cc2Cl)c1Cl`, “inactive”.
Still for that read-out and setting: under `NC(=S)c1ccc[n+]([C@@H]2O[C@@H](COP(=O)([O-])OP(=O)(O)OC[C@H]3O[C@@H](n4cnc5c(N)ncnc54)[C@H](OP(=O)(O)O)[C@@H]3O)C(O)C2O)c1` (stereo not given in full) stands “inactive”.
Still for that read-out and setting: under `CCCCCCCC/C=C\CCCCCCCC(=O)NCCO` stands “inactive”.
`O=C(/C=C/c1ccc(O)c(O)c1)OCCc1ccccc1`: the Potency entry was “inactive and 4.47 µM (active)”.

Test system in the next assay: not listed separately
In words: Cell Viability qHTS for small molecule stabilizers of the endoplasmic reticulum resident proteome (AID 1508629).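 Note: human SH-SY5Y neuroblastoma cells carrying the GLuc-SERCaMP reporter; compound exposure about 46 h in total before the viability read.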 The conditions noted are these: cell viability counter-screen, 100 nM thapsigargin for final 4 h.
Consider `CCCN(CC1CC1)c1nc(C)nc(Nc2c(Cl)cc(Cl)cc2Cl)c1Cl`, for which the max response was 17.8% (inactive).
On to `CCCCCCCC/C=C\CCCCCCCC(=O)NCCO`, for which the max response is 21.6% (inactive).
On the same count and under the same terms, under `CC1CN(S(=O)(=O)c2cccc3cnccc23)CCN1` (stereo not given) stands 32.3% (inactive).

Test system in the next assay: not listed separately
In words: Primary qHTS for small molecule stabilizers of the endoplasmic reticulum resident proteome: Secreted ER Calcium Modulated Protein (SERCaMP) assay (AID 1508630). Note: potency is the fitted concentration of half-maximal effect. The conditions noted are these: SH-SY5Y GLuc-SERCaMP (Gaussia luciferase released on ER calcium loss) secretion, thapsigargin, luminescence; series mostly up to 38.4 µM. In outline:
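GLuc-SERCaMP-expressing SH-SY5Y cells, pretreated 16 h with compound, are challenged with thapsigargin to empty ER calcium stores; after 4 h, coelenterazine is added directly to the medium and luminescence is imaged.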
`CCC1C(=O)OCC1Cc1cncn1C` (stereo not given): the Potency result is “inactive”.
On to `CC(N)C(=O)OC(C)(C)Cc1ccc(Cl)cc1` (stereo not given), for which the Potency result was “inactive”.
Consider `CCCN(CC1CC1)c1nc(C)nc(Nc2c(Cl)cc(Cl)cc2Cl)c1Cl`, for which the Potency entry was “inactive”.
Consider `CCCCCCCC/C=C\CCCCCCCC(=O)NCCO`, for which the Potency was 12.6 µM (active).
As for `CN1CC(=O)N/C1=N/C(=O)Nc1cccc(Cl)c1`, the Potency result was “inactive”.
The same measure, in the same setting: in the case of `O=Nc1ccc2oc(=O)ccc2c1` it was “inactive”; in that of `Nc1ncnc2c1ncn2[C@@H]1O[C@H](COP(=O)(O)OP(=O)(O)OP(=O)(O)OP(=O)(O)OC[C@@H]2O[C@H](n3cnc4c(N)ncnc43)[C@@H](O)[C@H]2O)[C@@H](O)[C@H]1O`, “inactive”.
For `O=C(O)CNC(=O)C(CS)Cc1ccccc1` (stereo not given), the Potency result was “inactive”.
Still for that read-out and setting: in the case of `NC[C@@H]1O[C@H](C23CC4CC(CC(C4)C2)C3)Cc2c1ccc(O)c2O` it was “inactive”.
Same read-out and setting: under `NCC1OC(O[C@H]2[C@H](O)[C@@H](OC3C(O)C(N)CC(N)C3OC3OC(CO)C(O)C(O)C3N)O[C@@H]2CO)C(N)C(O)C1O` (stereo not given in full) stands “inactive”.
